USP28 block = human USP28 deubiquitinase inhibition; actives 3% (n = 47,000); purified USP28, Ub-rhodamine cleavage fluorescence, 30 min; inhibition, % at 25 µM; AID 1645857; Q96RU2
OTUD3 block = blocks human OTUD3 ubiquitin-rhodamine cleavage | actives 0.7% (n = 47,000) | Q5T2D3 | inhibition, % at 25 µM | purified OTUD3, Ub-rhodamine fluorescence, 2 h
Target sequence (Q5T2D3 whole entry, looked up): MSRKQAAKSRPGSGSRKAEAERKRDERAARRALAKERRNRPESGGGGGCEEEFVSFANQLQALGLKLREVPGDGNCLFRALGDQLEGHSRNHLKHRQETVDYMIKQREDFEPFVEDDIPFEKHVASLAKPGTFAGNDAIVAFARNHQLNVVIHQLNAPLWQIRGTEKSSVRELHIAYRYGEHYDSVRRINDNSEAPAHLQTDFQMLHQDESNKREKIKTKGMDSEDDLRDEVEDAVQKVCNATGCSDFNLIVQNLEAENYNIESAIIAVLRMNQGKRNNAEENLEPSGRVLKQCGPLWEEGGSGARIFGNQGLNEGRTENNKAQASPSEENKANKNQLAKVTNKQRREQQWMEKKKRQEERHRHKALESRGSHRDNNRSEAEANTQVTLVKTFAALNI
USP17 inh = human USP17-like deubiquitinase inhibition | purified USP17, Ub-rhodamine cleavage fluorescence, 3 h | A8MUK1 | actives 6.5% (n = 47,000) | inhibition, % at 50 µM
USP30 block = inhibitors of human USP30 deubiquitinase. Q70CQ3. purified USP30, Ub-rhodamine cleavage fluorescence. inhibition, % at 25 µM. actives 5.3% (n = 47,000). AID 1645860
* marks the source's active call; other numbers are inactive results; i = inactive; nt = no result given. Only some compounds are listed: those with a hit (about 11% of all), similar ones and a draw of the others. No stated cut-off is given here; in the data, active means inhibition above about 30%; inactive means the rest.

SMILES	USP28 block	OTUD3 block	USP17 inh	USP30 block
Cc1cccc(C(=O)Nc2nnc(Cc3cn(C)c4ccccc34)s2)c1	8.6	0.0	27.4	-61.9
Cc1ccc(Cn2c(=O)c3ncccc3n(CC(=O)NCc3ccc(F)cc3)c2=O)cc1	78.4*	45.2*	76.6*	84.0*
Cc1cc(C(=O)N2C[C@@H]3C[C@@]4(C)[C@H](CCCC[C@@H]24)N3)nc(N2CCOCC2)n1	0.0	4.4	-6.7	-1.4
C=C(C)C#CC1=C[C@@H](O)[C@H]2O[C@H]2[C@@H]1O	-15.7	-11.7	-16.4	-42.5
CC(C)NC(=O)[C@H](Cc1ccccc1)NC(=O)N1CCn2c1nc1ccccc12	16.7	11.8	33.1*	62.4*
Cc1ccc(CNC(=O)CN2C(=O)c3ccccc3C2c2c(-c3ccccc3)[nH]c3ccccc23)o1 (stereo not drawn)	4.0	1.9	36.6*	-15.2
O=C(Cn1c(=O)n(Cc2ccc3c(c2)OCO3)c(=O)c2ncccc21)NCc1ccco1	17.9	16.1	48.7*	-11.5
CC(=O)c1ccc(NC(=O)CSc2nc(-c3ccccc3)nc3c2COC(C)(C)C3)cc1	4.5	30.5*	21.2	17.8
CCc1nnc(-c2nnc(NC3CCN(C)CC3)c3ccccc23)o1	16.9	21.8	12.3	31.8*
COc1ccc(-c2nc3n(n2)C(CC(=O)Nc2cccc4ccccc24)C(=O)N3)cc1 (stereo not drawn)	26.9	19.0	25.1	52.1*
COCCNC(=O)C1c2ccccc2C(=O)N(CCOC)C12CCCC2 (stereo not drawn)	4.9	6.2	11.8	9.2
Cc1ccc(C(=O)NCc2ccc(C(=O)Nc3ccc(Cl)cc3)o2)cc1	-2.8	-7.3	-1.9	23.8
CC(=O)Nc1ccc(S(=O)(=O)NC2COc3ccccc3C2)cc1 (stereo not drawn)	-6.9	-6.0	-8.5	-11.5
O=C(Nc1ccc2c(c1)OCO2)c1cc(CN2CCCC2)on1	26.8	7.3	34.6*	-24.5
CCOc1ccc(NC(=O)CNc2nc(Nc3ccc(OC)cc3)nc(Nc3ccc(OC)cc3)n2)cc1	20.1	13.7	57.5*	68.7*
CCc1ccc(NC(=O)CSc2nnnn2-c2cccnc2)cc1	30.9*	13.4	-5.4	12.3
Cc1ccc2cc3c(nc2c1)N(C(=O)c1ccccc1)CC3	0.7	-1.0	-5.5	-14.8
Cc1ccc(OCc2nc3ccccc3n2C(C)c2ccccc2)cc1 (stereo not drawn)	26.8	17.9	16.6	34.1*
Cc1ccc(S(=O)(=O)N2CCCN(c3nc4cccnc4s3)CC2)cc1	-12.1	-14.0	-16.2	-3.2
O=C(NCCCN1CCc2ccccc2C1)c1cc2c(s1)CS(=O)(=O)C2	41.2*	-16.2	62.0*	-26.4
C=C(CCC(C)(C)/C=C/CC/C(C)=C/COC(COP(=O)(O)O[C@@H]1OC(C(N)=O)[C@@](C)(O)[C@H](OC(N)=O)C1O[C@@H]1OC(CO[C@@H]2OC(CO)[C@H](O)[C@H](O)C2O)[C@H](O[C@@H]2OC(CO)[C@H](O[C@@H]3OC(C(=O)NC4=C(O)CCC4=O)[C@H](O)[C@H](O)C3O)[C@H](O)C2NC(C)=O)C(O)[C@@H]1NC(C)=O)C(=O)O)CC1C(=C)CCCC1(C)C (stereo partly drawn)	44.1*	-16.2	-8.1	-137.2
COc1ccc(Cl)cc1NC(=O)c1cc(-c2ccncc2)n[nH]1	6.7	1.5	13.0	20.4
O=C(CCc1ccccc1)Nc1nnc(-c2ccc(Br)cc2)s1	3.0	27.4	nt	21.7
COc1ccc(OC)c(C(C)NC(=O)c2nc3n(n2)-c2ccccc2S(=O)(=O)N3)c1 (stereo not drawn)	3.4	0.3	-12.4	-19.4
COc1cccc(N2CCCn3c2nc2c3c(=O)n(Cc3ccccc3)c(=O)n2C)c1	0.8	4.0	7.6	14.4
SMILES	USP28 block	OTUD3 block	USP17 inh	USP30 block
Nc1nc(N2CCN(c3ccc(Cl)cc3)CC2)c2[nH]cnc2n1	-3.6	-8.7	41.6*	16.3
Cc1ccc(NC(=O)c2cc(=O)n(C)c3c2c(=O)n(C)c(=O)n3C)c(C)c1	12.4	12.8	21.2	61.1*
CCn1ncc(S(=O)(=O)Nc2ccn(Cc3cccc(F)c3)n2)c1C	0.8	0.0	-2.2	-1.5
O=c1c2ccccc2nc(N2CCN(Cc3ccccc3)CC2)n1-c1ccccc1	-12.7	-2.8	-18.9	2.8
CCOc1ccc(NS(=O)(=O)c2c[nH]c3ccc([N+](=O)[O-])cc23)cc1	15.1	8.7	52.9*	63.3*
O=C(CN(c1ccc(F)cc1)S(=O)(=O)c1ccccc1)N1CCC(Cc2ccccc2)CC1	10.9	9.9	3.5	23.8
Cc1cc(=O)n(CC(=O)Nc2ccc(F)cc2)c(Nc2ccc(F)cc2)n1	1.8	-4.3	-3.9	0.7
Cc1ccc(S(=O)(=O)CCC(=O)OCC(=O)c2cc(C)n(-c3ccc4c(c3)OCO4)c2C)cc1	17.7	0.1	41.1*	2.9
CCOc1ccc2[nH]c(=O)c(-c3nc4ccc(C)cn4c3NC3CCCCC3)cc2c1	-22.9	-23.0	-7.1	-147.1
O=C(C1CC1)N1CCCCCC1C1CCN(c2ncnc3sccc23)CC1 (stereo not drawn)	-0.8	1.3	-10.7	0.6
COc1ccc(S(=O)(=O)N2CCCCCC2)cc1NC(=O)c1cc(F)cc(F)c1	-2.8	3.6	-1.1	7.5
Cc1ccc(NC(=O)C2CCN(c3nc4nc[nH]c(=O)c4s3)CC2)cc1F	-50.8	-25.9	-88.6	-119.2
CNC(=O)c1c2n(c3ncccc13)CCN(S(=O)(=O)c1ccc(-c3ccccc3)cc1)C2	-1.8	-1.3	51.9*	-22.2
Cc1cccc(NC(=O)Cn2c(=O)n(Cc3ccc(F)cc3)c(=O)c3sccc32)c1	14.5	17.3	68.6*	35.3*

Screening results: PubChem, Buhrlage Lab, Dana-Farber Cancer Institute and Novartis Institutes for BioMedical Research (Cambridge, Mass)
